According to the supplement of paper PMC11732987, “Enantioselective OTUD7B fragment discovery through chemoproteomics screening and high-throughput optimisation” (Communications Chemistry, 2025):

Assays:
Assay in all cases: log2 ratio of Biotin-Ahx-Ub-VS probe labelling (fragment/DMSO); higher = less target engagement (more negative = stronger competition), active = hit call of the paper (q ≤ 0.05, log2 ratio ≤ -1)
Conditions in all cases: compound concentration: 200 uM; treatment time: 3 h
OTUD6B = biological target: T1, OTUD6B (UniProt Q8N6M0)
T1 sequence (whole entry): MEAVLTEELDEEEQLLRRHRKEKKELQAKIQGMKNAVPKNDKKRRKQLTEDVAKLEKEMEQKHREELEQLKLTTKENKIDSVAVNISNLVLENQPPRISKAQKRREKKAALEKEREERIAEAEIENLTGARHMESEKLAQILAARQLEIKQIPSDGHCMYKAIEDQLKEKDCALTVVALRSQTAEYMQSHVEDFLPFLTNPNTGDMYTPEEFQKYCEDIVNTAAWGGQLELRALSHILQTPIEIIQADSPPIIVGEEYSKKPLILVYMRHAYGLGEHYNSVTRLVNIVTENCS
Summary of the method: (§1)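 Labelled DUBs from HEK293T lysate were NeutrAvidin-enriched, digested with LysC and trypsin, and run by diaPASEF LC-MS/MS. Before that, each 495 µg sample in Tris/CHAPS/IGEPAL buffer with protease inhibitors was treated in triplicate with fragment at 200 µM or vehicle for 3 h, then with Biotin-Ahx-Ub-VS at 0.5 µM final for 1 h. Values are average log2 ratios of fragment over vehicle by unpaired t-test, based on global-median-normalised Spectronaut label-free quantities from proteins with ≥2 unique peptides.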

OTUD7B = biological target: T2, OTUD7B (UniProt Q6GQQ9)
T2 sequence (whole entry): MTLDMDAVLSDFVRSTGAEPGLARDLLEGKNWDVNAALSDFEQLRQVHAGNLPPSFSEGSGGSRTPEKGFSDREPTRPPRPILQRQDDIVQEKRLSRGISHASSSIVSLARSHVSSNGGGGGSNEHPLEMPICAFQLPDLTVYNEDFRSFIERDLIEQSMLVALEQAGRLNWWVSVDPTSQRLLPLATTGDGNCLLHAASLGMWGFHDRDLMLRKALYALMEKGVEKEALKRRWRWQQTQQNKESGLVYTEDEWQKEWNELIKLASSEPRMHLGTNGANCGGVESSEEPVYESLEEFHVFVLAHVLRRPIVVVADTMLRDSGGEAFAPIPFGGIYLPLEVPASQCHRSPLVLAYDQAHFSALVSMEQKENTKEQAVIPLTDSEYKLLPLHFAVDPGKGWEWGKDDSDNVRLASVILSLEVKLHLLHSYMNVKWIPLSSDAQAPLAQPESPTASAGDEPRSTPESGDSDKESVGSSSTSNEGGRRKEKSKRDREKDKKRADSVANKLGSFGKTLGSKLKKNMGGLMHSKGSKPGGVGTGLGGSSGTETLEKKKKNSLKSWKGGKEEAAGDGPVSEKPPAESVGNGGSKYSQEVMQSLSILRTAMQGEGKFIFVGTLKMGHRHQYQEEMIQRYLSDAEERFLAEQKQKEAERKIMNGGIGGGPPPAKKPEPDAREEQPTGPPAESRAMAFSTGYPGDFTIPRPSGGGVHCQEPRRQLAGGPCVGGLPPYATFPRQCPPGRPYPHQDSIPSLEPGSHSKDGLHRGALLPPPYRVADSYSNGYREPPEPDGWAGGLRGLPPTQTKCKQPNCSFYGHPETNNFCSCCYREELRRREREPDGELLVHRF
Summary of the method: as §1

PRPF8 = PRPF8 (UniProt Q6P2Q9)
Summary of the method: as §1

PSMD7 = biological target: T3, PSMD7 (UniProt P51665)
T3 sequence (whole entry): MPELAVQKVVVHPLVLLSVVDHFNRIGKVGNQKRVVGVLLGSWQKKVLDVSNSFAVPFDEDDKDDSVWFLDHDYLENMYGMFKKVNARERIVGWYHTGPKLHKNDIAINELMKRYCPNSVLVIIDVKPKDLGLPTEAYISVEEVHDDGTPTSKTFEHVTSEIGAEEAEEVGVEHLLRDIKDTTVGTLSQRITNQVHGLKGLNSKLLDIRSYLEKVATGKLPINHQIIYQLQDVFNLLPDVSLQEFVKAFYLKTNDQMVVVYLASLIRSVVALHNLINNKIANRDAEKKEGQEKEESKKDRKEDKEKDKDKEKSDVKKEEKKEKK
Summary of the method: as §1

UCHL1 = UCHL1 (UniProt P09936)
Summary of the method: as §1

UCHL3 = biological target: T4, UCHL3 (UniProt P15374)
T4 sequence (whole entry): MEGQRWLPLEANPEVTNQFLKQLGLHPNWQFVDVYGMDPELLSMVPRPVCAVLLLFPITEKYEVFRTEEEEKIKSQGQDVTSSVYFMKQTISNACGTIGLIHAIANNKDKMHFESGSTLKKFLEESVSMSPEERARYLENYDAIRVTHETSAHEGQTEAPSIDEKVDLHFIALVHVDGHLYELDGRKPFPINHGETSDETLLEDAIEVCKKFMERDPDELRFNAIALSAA
Summary of the method: as §1

UCHL5 = biological target: T5, UCHL5 (UniProt Q9Y5K5)
T5 sequence (whole entry): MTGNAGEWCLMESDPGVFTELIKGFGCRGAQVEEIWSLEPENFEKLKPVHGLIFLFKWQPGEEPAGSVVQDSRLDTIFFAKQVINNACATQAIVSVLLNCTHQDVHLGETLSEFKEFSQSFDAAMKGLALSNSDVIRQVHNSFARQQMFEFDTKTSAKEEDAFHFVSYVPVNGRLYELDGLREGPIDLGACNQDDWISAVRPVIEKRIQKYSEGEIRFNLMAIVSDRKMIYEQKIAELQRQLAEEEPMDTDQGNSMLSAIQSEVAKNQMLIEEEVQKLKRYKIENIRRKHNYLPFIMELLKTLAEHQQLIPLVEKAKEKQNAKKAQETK
Summary of the method: as §1

USP10 = USP10 (UniProt Q14694)
Summary of the method: as §1

USP15 = biological target: T6, USP15 (UniProt Q9Y4E8)
T6 sequence (whole entry): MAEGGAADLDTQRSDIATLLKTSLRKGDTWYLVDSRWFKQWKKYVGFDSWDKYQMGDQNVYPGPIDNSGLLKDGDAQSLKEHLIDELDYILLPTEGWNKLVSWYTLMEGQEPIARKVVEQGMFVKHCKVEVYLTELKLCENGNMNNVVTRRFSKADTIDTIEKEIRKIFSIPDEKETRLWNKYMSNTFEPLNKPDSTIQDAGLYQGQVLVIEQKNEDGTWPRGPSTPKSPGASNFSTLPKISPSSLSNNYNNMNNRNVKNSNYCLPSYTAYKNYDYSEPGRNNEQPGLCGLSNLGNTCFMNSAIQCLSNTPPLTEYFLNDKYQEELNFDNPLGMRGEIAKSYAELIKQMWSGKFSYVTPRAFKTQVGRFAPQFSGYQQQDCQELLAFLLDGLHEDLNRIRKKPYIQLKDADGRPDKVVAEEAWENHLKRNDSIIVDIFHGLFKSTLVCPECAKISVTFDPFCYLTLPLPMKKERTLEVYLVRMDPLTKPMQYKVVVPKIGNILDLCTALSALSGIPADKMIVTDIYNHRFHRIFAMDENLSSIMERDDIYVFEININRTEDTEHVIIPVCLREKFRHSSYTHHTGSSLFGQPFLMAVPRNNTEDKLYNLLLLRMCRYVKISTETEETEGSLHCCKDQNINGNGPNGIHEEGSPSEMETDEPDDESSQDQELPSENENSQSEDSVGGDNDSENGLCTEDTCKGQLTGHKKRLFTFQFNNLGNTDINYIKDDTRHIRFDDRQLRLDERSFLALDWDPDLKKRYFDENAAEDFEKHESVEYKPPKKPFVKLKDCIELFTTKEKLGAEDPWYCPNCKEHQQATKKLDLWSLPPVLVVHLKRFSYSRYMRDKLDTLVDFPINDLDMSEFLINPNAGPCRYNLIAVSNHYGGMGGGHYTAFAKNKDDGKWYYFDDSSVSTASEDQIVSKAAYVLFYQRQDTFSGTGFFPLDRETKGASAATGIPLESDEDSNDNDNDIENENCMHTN
Summary of the method: as §1

Measured: log2 ratio of Biotin-Ahx-Ub-VS probe labelling

Chain of UCHL1 (P09936 whole entry, looked up): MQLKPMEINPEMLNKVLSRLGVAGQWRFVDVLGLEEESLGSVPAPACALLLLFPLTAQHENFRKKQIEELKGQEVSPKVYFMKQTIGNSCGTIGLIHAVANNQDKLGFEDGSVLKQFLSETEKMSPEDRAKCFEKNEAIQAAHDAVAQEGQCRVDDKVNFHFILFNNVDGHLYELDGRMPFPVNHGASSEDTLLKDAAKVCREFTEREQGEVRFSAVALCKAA
Chain of USP10 (Q14694 whole entry): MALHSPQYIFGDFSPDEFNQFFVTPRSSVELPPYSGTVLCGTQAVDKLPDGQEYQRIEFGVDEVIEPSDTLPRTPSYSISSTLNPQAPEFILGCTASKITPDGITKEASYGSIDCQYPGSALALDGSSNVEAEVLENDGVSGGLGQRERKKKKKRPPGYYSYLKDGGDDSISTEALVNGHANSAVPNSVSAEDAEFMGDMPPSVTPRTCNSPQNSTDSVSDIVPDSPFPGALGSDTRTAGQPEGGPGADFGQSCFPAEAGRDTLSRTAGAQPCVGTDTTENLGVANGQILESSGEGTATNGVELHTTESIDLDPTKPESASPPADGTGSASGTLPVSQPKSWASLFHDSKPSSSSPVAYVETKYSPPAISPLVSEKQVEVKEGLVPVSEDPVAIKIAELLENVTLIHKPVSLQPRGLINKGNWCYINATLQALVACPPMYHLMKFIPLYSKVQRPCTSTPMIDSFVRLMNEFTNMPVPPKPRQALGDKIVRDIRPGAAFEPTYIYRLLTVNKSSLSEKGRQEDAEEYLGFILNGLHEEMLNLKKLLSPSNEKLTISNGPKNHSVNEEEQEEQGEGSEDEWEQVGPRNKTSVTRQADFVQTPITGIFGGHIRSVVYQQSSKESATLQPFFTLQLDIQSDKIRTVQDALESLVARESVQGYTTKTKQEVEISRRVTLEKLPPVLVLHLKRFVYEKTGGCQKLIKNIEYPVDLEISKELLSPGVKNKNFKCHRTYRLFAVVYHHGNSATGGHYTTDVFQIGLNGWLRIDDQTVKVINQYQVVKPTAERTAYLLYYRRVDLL

O=C(CCl)N1CC=C(c2c[nH]c3ccccc23)CC1
active: UCHL1 -1.12 | USP15 -1.46
inactive: OTUD6B -0.33 | OTUD7B -0.605 | PRPF8 0.0222 | PSMD7 0.00731 | UCHL3 0.00279 | UCHL5 -0.387 | USP10 -0.299
